Among all 290,000 compounds or so, about 3,000 (1%) were called active. This is one part of a sample in which actives are shown more often than they occur. No stated cut-off is given here; in the data, active means inhibition mostly above about 36% (no sharp cut-off); inactive means mostly below about 34%.
Biological target: T1, Nucleotide-binding oligomerization domain-containing protein 1, Homo sapiens (UniProt Q9Y239)
T1 sequence (whole entry): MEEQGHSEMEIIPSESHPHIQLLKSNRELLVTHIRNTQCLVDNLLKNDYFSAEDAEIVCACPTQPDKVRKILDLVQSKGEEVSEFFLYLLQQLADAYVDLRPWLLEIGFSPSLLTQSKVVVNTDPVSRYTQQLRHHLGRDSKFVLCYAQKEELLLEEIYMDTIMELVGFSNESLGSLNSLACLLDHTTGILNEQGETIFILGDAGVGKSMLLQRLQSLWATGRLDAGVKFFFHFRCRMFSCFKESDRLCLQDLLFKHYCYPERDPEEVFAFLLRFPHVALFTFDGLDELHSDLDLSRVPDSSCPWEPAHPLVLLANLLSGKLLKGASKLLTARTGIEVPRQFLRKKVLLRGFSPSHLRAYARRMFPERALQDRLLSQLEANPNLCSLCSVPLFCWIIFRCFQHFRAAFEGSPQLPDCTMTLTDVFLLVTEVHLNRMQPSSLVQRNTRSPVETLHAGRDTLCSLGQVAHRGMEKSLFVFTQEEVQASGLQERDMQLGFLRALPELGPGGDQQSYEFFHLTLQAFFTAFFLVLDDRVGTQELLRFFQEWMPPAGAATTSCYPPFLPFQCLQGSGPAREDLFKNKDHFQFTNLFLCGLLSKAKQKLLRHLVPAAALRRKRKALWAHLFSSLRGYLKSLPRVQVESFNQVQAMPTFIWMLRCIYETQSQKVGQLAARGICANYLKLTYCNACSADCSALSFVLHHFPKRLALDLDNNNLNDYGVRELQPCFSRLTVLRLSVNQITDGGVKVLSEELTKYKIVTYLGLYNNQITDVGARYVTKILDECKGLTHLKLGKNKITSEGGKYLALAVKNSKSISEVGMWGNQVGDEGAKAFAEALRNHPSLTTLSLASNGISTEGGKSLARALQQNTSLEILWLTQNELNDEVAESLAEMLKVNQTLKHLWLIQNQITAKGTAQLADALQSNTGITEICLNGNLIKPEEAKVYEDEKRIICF
Assay: NOD1 signaling inhibitors, primary screen, cell-based, luminescence, uHTS (AID 1578)

Structure (SMILES)	outcome
Br.CCCCCCCCn1c2c(c(=N)c3c1CCC3)CCCC2	active
Cc1ccc(OCCN2CCN(c3ncnc4sc(C)c(C)c34)CC2)cc1	active
CCCc1ccc(-c2c(C)sc(NC(=O)c3ccnn3C)c2C#N)cc1	active
COc1ccccc1-c1cc(C(F)(F)F)nc(S(=O)(=O)CCCC(=O)Nc2cccnc2Cl)n1	active
Cc1cccc(-n2c(SCC(=O)N3CCC(C(=O)O)CC3)nc3ccccc3c2=O)c1C	active
CCOC(=O)c1sc(NC(=O)c2cc(-c3ccccc3)nc3ccccc23)c(C#N)c1C	active
Cc1ccc(NC(=O)c2ccccc2NS(=O)(=O)c2ccc(Cl)s2)cc1	active
CCOc1cc(/C=C(/C#N)c2ccc(Cl)cc2)cc(Cl)c1OCC(=O)O	active
Cc1cc(C(=O)CCl)c(C)n1CCc1ccc(F)cc1	active
Fc1ccc(NC(=S)N2CCCN(c3ccc(C(F)(F)F)cn3)CC2)c(F)c1	active
Nc1ncnc(NCc2ccc(F)cc2)c1[N+](=O)[O-]	active
O=C(Nc1ccc(CN2CCOCC2)cc1)c1ccc(-c2ccc(Cl)cc2Cl)o1	active
CCCc1nnc(NC(=O)c2nc(S(=O)(=O)Cc3cccc(C)c3)ncc2Cl)s1	active
COc1cc(NC(=O)COc2cc(O)c3c(c2)OC(C)(C)CC3=O)cc(OC)c1OC	active
O=C(NCc1cccnc1)/C(=C/c1ccc(-c2ccc(Cl)cc2)o1)S(=O)(=O)c1ccccc1	active
Cc1csc2ncnc(N3CCN(C(=S)Nc4ccc(C(F)(F)F)cc4)CC3)c12	active
Cn1nccc1C(=O)NC1CCCc2c1cnn2-c1ccc(F)cc1F (centres undefined)	active
O=C(Nc1ccc(N2CCN(c3ncccc3C(F)(F)F)CC2)nc1)c1cccs1	active
CCc1ccc(N(CC)c2ncnc3nc[nH]c23)cc1	active
COc1ccc2c(C#N)c3ccccn3c2c1	active
O=C(CCl)N1N=C(c2cccs2)CC1c1ccco1 (centres undefined)	active
Cc1ccc(NC(=O)c2cc3c(s2)CCCC3)cc1S(=O)(=O)Nc1ccccc1Cl	active
O=C(O)CCSc1nnc(-c2ccc3c(c2)OCO3)o1	active
O=C(Nc1nc2ccc([N+](=O)[O-])cc2s1)c1ccc(S(=O)(=O)N2CCCc3ccccc32)cc1	active
Cc1csc2ncnc(N3CCN(S(=O)(=O)c4cccc(C(F)(F)F)c4)CC3)c12	active
Cc1ccc(NC(=S)N/N=C/c2ccc([N+](=O)[O-])s2)cc1	active
C[C@@H]1C[C@@H]2O[C@H]2/C=C\C=C\C(=O)Cc2c(Cl)c(O)cc(O)c2C(=O)O1	active

Structure (SMILES)	outcome
CC(=O)Oc1c(C)cc(Cl)cc1C(=O)Nc1ccc([N+](=O)[O-])cc1Cl	active
COc1ccc(-c2c[n+]3c(n2-c2ccc(C)cc2)CCCCC3)cc1.[Br-]	active
O=C(NNC(=O)c1ccccc1OCc1ccccc1)c1ccccc1O	active
CC(=O)c1ccc(N2CCN(C(=S)Nc3ccc(Oc4ccccc4)cc3)CC2)cc1	active
CN(c1ccccc1)S(=O)(=O)c1cccc(NC(=O)c2cc(=O)c3ccccc3o2)c1	active
Cc1ccc(S(=O)(=O)N2CCN(c3ncnc4sccc34)CC2)cc1	active
Cc1c(C)n(Cc2ccccc2)c2ncnc(Cl)c12	active
Cc1ccnc(NC(=O)Cc2ccc(-c3ccccc3)cc2)c1	active
NC(=O)c1sc2nc3c(c(-c4cccs4)c2c1N)CCCCC3	active
O=[N+]([O-])c1ccc(N/N=C/c2sc(N3CCOCC3)nc2-c2ccccc2)c(S(=O)(=O)Nc2ccccc2Cl)c1	active
O=C(CCl)N(c1ccccc1)c1c[nH]c2ccccc12	active
CC(C)Cn1c(N)c(C(=O)CSc2ccc3c(c2)OCCO3)c(=O)n(C)c1=O	active
Cc1c(C(=O)Nc2nonc2-c2ccc(F)cc2)oc2ccc(F)cc12	active
O=C(/C(=C/c1ccc(Cl)cc1)c1nc2ccccc2[nH]1)c1cccs1	active
Cc1ccc(Cc2c(C)c(C#N)c3[nH]c4ccccc4n3c2=O)cc1	active
C=C1C(=O)O[C@@H]2C[C@@H](C)[C@@H]3C=CC(=O)[C@@]3(C)[C@@H](OC(C)=O)[C@H]12	active
CC(=O)NC(=C(Cl)Cl)S(=O)(=O)c1ccccc1	active
Nc1ncnc(N2CCc3ccccc32)c1[N+](=O)[O-]	active
COc1cccc(N(C(=O)CCl)C(C(=O)NCCc2ccccc2)c2cccs2)c1 (centres undefined)	active
Cc1[nH]c(=O)c(C(=O)/C=C/c2ccccc2F)c2c1CCCC2	active
Br.CCCCCCCn1c2c(c(=N)c3c1CCC3)CCCC2	active
O=C(CCCc1nc(-c2ccc(Cl)cc2)no1)NC1CCCCC1	active
CC(C)(C)C(=O)/C(=C/c1ccc(Cl)cc1)n1cncn1	active
CC(/C=C/c1ccccc1)=N/NC(=O)c1cc([N+](=O)[O-])cc([N+](=O)[O-])c1	active
O=c1c2ccccc2nc(/C=C/c2cc(Br)ccc2O)n1CCCO	active
CCN1/C(=C/C=C/C=C/C=C/c2sc3ccccc3[n+]2CC)Sc2ccccc21.[I-]	active
Cc1ccc(CS(=O)(=O)c2ncc(Cl)c(C(=O)Nc3nnc(C(C)C)s3)n2)cc1	active

— the GenesisPotency data set
